Among all 96,000 compounds or so, about 20,000 (21%) were called active. A selection follows. Unmarked numbers belong to inactive results.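 The calls were made as follows: active = CYP2C19 inhibition above a set limit at 5 µM in the primary screen (cut at about 50% in these data); inactive = the rest.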

Sequence of Cytochrome P450 2C19 (Homo sapiens) (P33261 whole entry, looked up): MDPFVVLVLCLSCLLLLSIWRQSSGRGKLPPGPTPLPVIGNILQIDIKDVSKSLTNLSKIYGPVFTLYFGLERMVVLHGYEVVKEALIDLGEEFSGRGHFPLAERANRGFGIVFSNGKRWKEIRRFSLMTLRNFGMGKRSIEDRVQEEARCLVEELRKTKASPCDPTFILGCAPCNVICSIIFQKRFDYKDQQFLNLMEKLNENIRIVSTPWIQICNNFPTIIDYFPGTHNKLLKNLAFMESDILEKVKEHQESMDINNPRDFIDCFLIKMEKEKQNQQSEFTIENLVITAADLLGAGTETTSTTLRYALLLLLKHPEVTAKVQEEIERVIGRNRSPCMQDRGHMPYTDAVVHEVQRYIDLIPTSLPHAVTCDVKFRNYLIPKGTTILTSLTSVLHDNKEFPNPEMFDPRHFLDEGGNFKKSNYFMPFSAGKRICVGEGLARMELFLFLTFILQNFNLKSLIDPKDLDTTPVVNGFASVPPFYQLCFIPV

The experiment concerns the target Cytochrome P450 2C19 (Homo sapiens) (UniProt P33261). Kind of experiment: blockers of cytochrome P450 2C19 activity – biochemical, luminescence, ADME assay, primary screen (AID 778).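 Also: plate controls were negative control wells for no effect and 2.5 mM tranylcypromine positive control for full effect.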 The following applies: CYP2C19 Supersomes, luciferin-H EGE luminescence, 30 min; at 5 µM; stronger effect = higher value.
In general, inhibition refers to the drop in the measured response relative to a control, in per cent. In the case of `C#CCSc1nnc(-c2sc3ccccc3c2Cl)o1`, the inhibition was 25.2%. As for `CC(C)C(c1nnnn1CCc1ccccc1)N1CCN(C(=O)c2ccco2)CC1` (stereo unspecified), the figure is 15.7%.

Take `CC1(C)CC(=O)C=C(NCCCNC2CCCCC2)C1`: the inhibition is 9.8%.

In the case of `CC(=O)c1c(C)n(-c2ccc(N(C)C)cc2)c2ccc(OCC(N)=O)cc12`, the inhibition was 18.6%. Consider `Cc1ccc(-c2nnn(CC(=O)N(CCO)C(C(=O)NC(C)(C)C)c3ccncc3)n2)cc1` (stereo unspecified), for which the inhibition is 74% (active). Turning to `O=C(CCN1C(=O)c2ccccc2C1=O)NCCN1CCOCC1`, the inhibition was -17.4%. As to `O=C(NCCCN1CCCCC1)c1ccc2c(c1)NC(=O)C(N1CCOCC1)S2` (stereo unspecified), the inhibition is -20.4%. For the compound `CCN(CC)S(=O)(=O)c1ccc(N2CCOCC2)c(C(=O)O)c1`, the inhibition is 9.1%. Take `CCCCN(CC)CCNC(=O)c1[nH]c(C)c(C(C)=O)c1C`: the inhibition is -8%. Consider `COc1ccc(C(c2nnnn2Cc2cccs2)N2CCN(c3ccccc3)CC2)cc1OC` (stereo unspecified), for which the inhibition was 69.8% (active). With `Cc1ccc(-n2nc3c(c2NC(=O)CCC2CCCCC2)CS(=O)C3)cc1` (stereo unspecified), the inhibition is 80.4% (active). On to `CCCCCCCCOC1OC(CO)C(O)C(O)C1NC(C)=O` (stereo unspecified), for which the inhibition was -4.2%.

As to `COc1ccccc1N=C1SC(C)CN1C(=O)C1CCC1` (stereo unspecified), the inhibition is -1.1%. On to `c1ccc2[nH]c(-c3nc4ccccc4[nH]3)nc2c1`, for which the inhibition was 53.1% (active). The result for `CCCC(=O)N1CCc2[nH]c3ccccc3c2C1` reads 25.3%; that for `O=S(=O)(NC1CCCCC1)c1ccc(F)c2ccccc12`, 26.5%.

For the compound `CC(=NCc1ccco1)c1c(C(F)(F)F)[nH]n(-c2nc3ccccc3s2)c1=O`, the inhibition was 28.3%. As to `Cc1cc(C)n2nc(C(=O)NC(C)(C)C)nc2n1`, the inhibition was -2.8%. Take `CCN(CC)c1ccc2oc(=O)c(C)nc2c1`: the inhibition was 18.7%. Regarding `Cc1cc2cc(CN(Cc3cccs3)Cc3nnnn3CC3CCCO3)c(=O)[nH]c2cc1C` (stereo unspecified), the inhibition is 34.3%.

In the case of `Cn1c(C(=O)NCCc2ccsc2)cc2c(=O)n(C)c3ccccc3c21`, the inhibition is 11.7%.

As for `O=C(NCCCN1CCOCC1)c1cc2c(s1)CCC2`, the inhibition was 52.8% (active).

In the case of `COc1ccc(C)cc1-n1nnnc1SCC(=O)c1cc(C)n(Cc2ccco2)c1C`, the inhibition is 98.7% (active). Turning to `CCOCCCNC(=O)C(NC(=O)c1ccc(=O)[nH]c1)c1ccc(C)cc1` (stereo unspecified), the inhibition was 5.2%. The result for `CCN(CC)CCn1c(=S)[nH]c2ncccc2c1=O` reads -16.9%; that for `O=C(Nc1ccc2c(c1)OCCO2)c1ccncc1`, 76.5% (active); that for `Nc1ccc(SCCN2C(=O)c3ccccc3C2=O)cc1`, 94.6% (active). With `CC(=O)NS(=O)(=O)c1ccccc1`, the inhibition is 4.6%. As to `O=C(CSc1ncnc2c1cnn2CCc1ccccc1)Nc1ccc(F)cc1`, the inhibition was 7.1%.

Take `Cc1ccc(C(=O)CS(C)(=O)=O)cc1`: the inhibition is 1%. `Cc1cccc(C(=O)NCCCN2CCCC2=O)c1`: the inhibition was 21.8%.

Regarding `Cc1cccc(C(=O)Nc2nnc(Cc3c[nH]c4ccccc34)s2)c1`, the inhibition was 8.7%. For `Cc1ccc(CCn2c3c(c4ccccc42)CN(C)CC3)cn1`, the inhibition was 7.8%. As for `COc1ccc(-c2cc(C(F)(F)F)nc(NCc3cccnc3)n2)cc1`, the inhibition is 73.4% (active).

Consider `COc1ccc2c(Cl)c(-c3nnco3)sc2c1`, for which the inhibition is 19%. For the compound `CC(=O)c1c(C)c[nH]c1C`, the inhibition was -14.8%. For the compound `O=C(Nc1ccccc1N1CCCCC1)c1cccc(F)c1`, the inhibition is 19%. Take `COc1cccc(Nc2ncccc2C(=O)O)c1`: the inhibition was -9.2%. For `Cc1cc(C)n(-c2nc(SCC(=O)N3CCCC3)c3c4c(sc3n2)CCCC4)n1`, the inhibition was 49.7%. In the case of `CCC/C(O)=C1\C(=O)CC(C)(C)CC1=Nc1ccccc1OC`, the inhibition is 45.5%. As for `COC(=O)/C(=C\Nc1ccccc1)NC(=O)c1ccc(Cl)cc1Cl`, the figure is 49%; as for `O=C(NC1(C(F)(F)F)N=C2SCCN2C1=O)c1ccco1` (stereo unspecified), -15.5%. Regarding `Cc1cc(C)cc(N(C(C)C(=O)Nc2c(C)n(C)n(-c3ccccc3)c2=O)S(C)(=O)=O)c1` (stereo unspecified), the inhibition was 62% (active).

With `Brc1cnc(N2CCCC2)nc1N1CCCCC1`, the inhibition was 1.7%. The result for `COc1cc(Cl)c(S(=O)(=O)N2CCN(Cc3ccc4c(c3)OCO4)CC2)cc1Cl` reads 36.2%; that for `COc1ccc(CC(=O)Nc2ccc(-c3nnc(-c4ccccc4)o3)cc2)cc1`, 18%; that for `Fc1ccccc1/C=C1\CCCC2=C1Nc1ncnn1C2c1ccccc1F` (stereo unspecified), 45.3%.

For `O=C1c2cccc3cccc(c23)N1CN1CCN(c2ccccn2)CC1`, the inhibition was 1.9%. As for `CCCCOc1ccc(C(=O)NCc2ccncc2)cc1`, the figure is 76.1% (active); as for `c1nnc2c3c4c(sc3ncn12)CCC4`, 1.2%. `Cn1c(=O)c2c(nc(NCCc3ccccc3)n2Cc2ccccc2)n(C)c1=O`: the inhibition is 8.9%.

Regarding `Cn1c(SCC(=O)OC2CCCCC2)nnc1-c1ccc(S(=O)(=O)N2CCCC2)cc1`, the inhibition was 5.7%. As for `CN(CC(=O)NC1CCCCC1)S(=O)(=O)c1cccc2cccnc12`, the figure is 57.6% (active); as for `CCn1c(/C=C/c2ccc([N+](=O)[O-])o2)nc2ccccc2c1=O`, -3.3%; as for `CCOc1ccccc1NC(=O)C1CCN(S(=O)(=O)c2c(C)nn(C)c2C)CC1`, 44.7%. As for `Cc1cc2c(=O)n(C)c(SCC(=O)c3cc4ccccc4o3)nc2s1`, the inhibition is 85.9% (active). With `Oc1ccc(Cl)cc1/C=N/c1nc2ccccc2[nH]1`, the inhibition is -20.9%. For the compound `CCC(C)Sc1nnc(-c2c[nH]c3ccccc23)n1CCOC` (stereo unspecified), the inhibition is 15.6%. Turning to `COC(=O)/C=C/C(=O)NCc1ccco1`, the inhibition is -5.7%. As to `CN(C)c1ccc(NC(=O)c2ccncc2)c2ccccc12`, the inhibition was 90.3% (active). The result for `N#CC(=C1CCCC1)c1nc(-c2ccc(Cl)cc2)cs1` reads 43.3%.

(Values after PubChem BioAssay AID778 (Sanford-Burnham Center for Chemical Genomics, 2007).)
